# Biological target: PUM1 PUF domain R1-GRR (Homo sapiens, UniProt Q14671 828-1176, S863G;Q867R)
# Assay: yeast three-hybrid, YBZ-1, SC-Leu-His + 0.5 mM 3-AT, 4 days
# Settings: tags: N-Gal4 AD-HA kept; label: inside an RPR1-promoter hybrid RNA with tandem MS2 sites; ssRNA
# Outline: (§1)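 Each repeat of the Pumilio-1 PUF domain was randomized at its three base-contacting residues, and these libraries were co-expressed from a centromeric plasmid with matching RNA elements in strain YBZ-1. After four days on SC-Leu (input) or SC-Leu-His + 0.5 mM 3-AT (selection), the repeat regions were PCR-amplified and Illumina-sequenced. The interaction score compares variant frequency between input and selection as a log change, computed in log2 with a pseudocount of 1 for absent variants.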
row,Sequence,binding signal
1,GGCUAGAACUAGUGGAUCCCCCGGCGCCCGGCGGCUCGAGCCCGGGUAAGUGUAAAUCGUCUGCAUGCCGCCGGGCGCCAUGCCUGCAGGUCGACUCUAGAAAACAUG,3.99 log2 enrichment (interaction score)
2,GGCUAGAACUAGUGGAUCCCCCGGCGCCCGGCGGCUCGAGCCCGGGUAAGUGUAAAUUGUCUGCAUGCCGCCGGGCGCCAUGCCUGCAGGUCGACUCUAGAAAACAUG,2.59 log2 enrichment (interaction score)
3,GGCUAGAACUAGUGGAUCCCCCGGCGCCCGGCGGCUCGAGCCCGGGUAAGUGUAAAUGGUCUGCAUGCCGCCGGGCGCCAUGCCUGCAGGUCGACUCUAGAAAACAUG,1.78 log2 enrichment (interaction score)

# Biological target: PUM1 PUF domain R3-LFV (Homo sapiens, UniProt Q14671 828-1176, C935L;R936F;Q939V)
# Assay: as above
# Settings: tags: N-Gal4 AD-HA kept; label: inside an RPR1-promoter hybrid RNA with tandem MS2 sites; ssRNA
# Outline: as §1
row,Sequence,binding signal
1,GGCUAGAACUAGUGGAUCCCCCGGCGCCCGGCGGCUCGAGCCCGGGUAAGUGUAACUAGUCUGCAUGCCGCCGGGCGCCAUGCCUGCAGGUCGACUCUAGAAAACAUG,2.66 log2 enrichment (interaction score)
2,GGCUAGAACUAGUGGAUCCCCCGGCGCCCGGCGGCUCGAGCCCGGGUAAGUGUAAAUAGUCUGCAUGCCGCCGGGCGCCAUGCCUGCAGGUCGACUCUAGAAAACAUG,3.48 log2 enrichment (interaction score)
3,GGCUAGAACUAGUGGAUCCCCCGGCGCCCGGCGGCUCGAGCCCGGGUAAGUGUAAUUAGUCUGCAUGCCGCCGGGCGCCAUGCCUGCAGGUCGACUCUAGAAAACAUG,4.09 log2 enrichment (interaction score)
4,GGCUAGAACUAGUGGAUCCCCCGGCGCCCGGCGGCUCGAGCCCGGGUAAGUGUAAGUAGUCUGCAUGCCGCCGGGCGCCAUGCCUGCAGGUCGACUCUAGAAAACAUG,5.59 log2 enrichment (interaction score)

# Biological target: PUM1 PUF domain R5-GRC (Homo sapiens, UniProt Q14671 828-1176, C1007G;Q1011C)
# Assay: as above
# Settings: tags: N-Gal4 AD-HA kept; label: inside an RPR1-promoter hybrid RNA with tandem MS2 sites; ssRNA
# Outline: as §1
row,Sequence,binding signal
1,GGCUAGAACUAGUGGAUCCCCCGGCGCCCGGCGGCUCGAGCCCGGGUAAGUGUAAAUAGUCUGCAUGCCGCCGGGCGCCAUGCCUGCAGGUCGACUCUAGAAAACAUG,4.07 log2 enrichment (interaction score)
2,GGCUAGAACUAGUGGAUCCCCCGGCGCCCGGCGGCUCGAGCCCGGGUAAGUGUCAAUAGUCUGCAUGCCGCCGGGCGCCAUGCCUGCAGGUCGACUCUAGAAAACAUG,0.62 log2 enrichment (interaction score)
3,GGCUAGAACUAGUGGAUCCCCCGGCGCCCGGCGGCUCGAGCCCGGGUAAGUGUUAAUAGUCUGCAUGCCGCCGGGCGCCAUGCCUGCAGGUCGACUCUAGAAAACAUG,4.6 log2 enrichment (interaction score)
4,GGCUAGAACUAGUGGAUCCCCCGGCGCCCGGCGGCUCGAGCCCGGGUAAGUGUGAAUAGUCUGCAUGCCGCCGGGCGCCAUGCCUGCAGGUCGACUCUAGAAAACAUG,1.57 log2 enrichment (interaction score)

# Biological target: PUM1 PUF domain R3-GPQ (Homo sapiens, UniProt Q14671 828-1176, C935G;R936P)
# Assay: as above
# Settings: tags: N-Gal4 AD-HA kept; label: inside an RPR1-promoter hybrid RNA with tandem MS2 sites; ssRNA
# Outline: as §1
row,Sequence,binding signal
1,GGCUAGAACUAGUGGAUCCCCCGGCGCCCGGCGGCUCGAGCCCGGGUAAGUGUAAAUAGUCUGCAUGCCGCCGGGCGCCAUGCCUGCAGGUCGACUCUAGAAAACAUG,4.19 log2 enrichment (interaction score)
2,GGCUAGAACUAGUGGAUCCCCCGGCGCCCGGCGGCUCGAGCCCGGGUAAGUGUAAUUAGUCUGCAUGCCGCCGGGCGCCAUGCCUGCAGGUCGACUCUAGAAAACAUG,1.42 log2 enrichment (interaction score)
3,GGCUAGAACUAGUGGAUCCCCCGGCGCCCGGCGGCUCGAGCCCGGGUAAGUGUAAGUAGUCUGCAUGCCGCCGGGCGCCAUGCCUGCAGGUCGACUCUAGAAAACAUG,3.73 log2 enrichment (interaction score)

# Biological target: PUM1 PUF domain R3-EFS (Homo sapiens, UniProt Q14671 828-1176, C935E;R936F;Q939S)
# Assay: as above
# Settings: tags: N-Gal4 AD-HA kept; label: inside an RPR1-promoter hybrid RNA with tandem MS2 sites; ssRNA
# Outline: as §1
row,Sequence,binding signal
1,GGCUAGAACUAGUGGAUCCCCCGGCGCCCGGCGGCUCGAGCCCGGGUAAGUGUAAAUAGUCUGCAUGCCGCCGGGCGCCAUGCCUGCAGGUCGACUCUAGAAAACAUG,2.99 log2 enrichment (interaction score)
2,GGCUAGAACUAGUGGAUCCCCCGGCGCCCGGCGGCUCGAGCCCGGGUAAGUGUAAUUAGUCUGCAUGCCGCCGGGCGCCAUGCCUGCAGGUCGACUCUAGAAAACAUG,4.44 log2 enrichment (interaction score)
3,GGCUAGAACUAGUGGAUCCCCCGGCGCCCGGCGGCUCGAGCCCGGGUAAGUGUAAGUAGUCUGCAUGCCGCCGGGCGCCAUGCCUGCAGGUCGACUCUAGAAAACAUG,3.82 log2 enrichment (interaction score)

# — article PMC8384837, “Expanding the binding specificity for RNA recognition by a PUF domain”
